Assay outcomes from PubChem.
Hits are enriched below; roughly 4.1% of the tested compounds scored in any of these assays.
ssDAF12 agonist = S. stercoralis DAF-12 nuclear receptor activators, primary screen, cell-based, luminescence, HEK293, GRIP1 co-expression, lit1-tk-luc; Nuclear hormone receptor DAF-12 (Strongyloides stercoralis); HEK293 ssDAF-12/GRIP1 lit1-tk-luc reporter; % of 3 µM dafachronic acid response; activation, % at 6.8 µM; 1% of 370,000 active; AID 652126, 2013;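 active = activation above the mean over all tested compounds plus 3 SD, cut at about 0.9% in these data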
DAX1 inh-1 = DAX1 (NR0B1) inhibitors, primary screen, cell-based, HEK293, Gal4-DAX1, luciferase luminescence | 0.99% of 340,000 active | inhibition, % at 6.75 µM | Nuclear receptor subfamily 0 group B member 1 (Homo sapiens), P51843 | HEK293 Gal4-DAX1 luciferase reporter;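 active = inhibition above the mean over all tested compounds plus 3 SD, cut at about 4.2% in these data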;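 note: inhibition shows as a rise in luminescence from relieved DAX1 repression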
Target sequence (P51843 207-470 limits assumed): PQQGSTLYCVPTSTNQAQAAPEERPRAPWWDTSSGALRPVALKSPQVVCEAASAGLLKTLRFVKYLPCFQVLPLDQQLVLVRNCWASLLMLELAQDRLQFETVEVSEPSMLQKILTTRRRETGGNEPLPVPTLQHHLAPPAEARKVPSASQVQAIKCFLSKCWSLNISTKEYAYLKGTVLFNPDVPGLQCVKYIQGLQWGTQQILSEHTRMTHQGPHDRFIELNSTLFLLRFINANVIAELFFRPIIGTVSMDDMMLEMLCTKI
DAX1 inh-2 = DAX1 (NR0B1) inhibitors on StAR promoter, primary screen, cell-based, luminescence, SF-1 (NR5A1), full-length DAX-1; HEK293T StAR-luciferase reporter, SF-1/DAX-1 repression relief; inhibition, % at 6.8 µM; 1.1% of 370,000 active; AID 652010, 2013;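 active = inhibition above the mean over all tested compounds plus 3 SD, cut at about 3.6% in these data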;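 note: higher inhibition means more luminescence from relief of DAX-1 repression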
hcDAF12 agonist = H. contortus DAF-12 nuclear receptor activators, primary screen, cell-based, luminescence, HEK293, lit1-tk-luc reporter; HEK293 hcDAF-12 lit1-tk-luc reporter; 0% DMSO, 100% Δ7-dafachronic acid; activation, % at 6.8 µM; 1.4% of 370,000 active;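 active = activation above the mean of all tested compounds plus 3 SD, cut at about 5.5% in these data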
hgDAF12 agonist = H. glycines DAF-12 receptor agonists, primary screen, cell-based, luminescence, HEK293, GAL4 fusion, UAS-luciferase. activation, % at 6.8 µM. HEK293 GAL4-hgDAF12 UAS-luciferase reporter, agonist luminescence; normalized to butyrate control. AID 687014, 2013. 1.8% of 370,000 active. Nuclear hormone receptor DAF-12 (Heterodera glycines), GAL4 fusion;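 active = activation above a cutoff set at the mean of all screened compounds plus 3 SD, cut at about 10% in these data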
LXRb hcDAF ctr = LXR agonists, Gal4 luciferase reporter, confirmation, counter-screen for hcDAF-12 agonist project, cell-based, luminescence, HEK293, H. contortus campaign | shares compounds with hcDAF12 agonist | HEK293 Gal4-LXR tk-luc reporter, 24 h; normalized: DMSO 0%, positive control 100% | activation, % at 6.8 µM | 3,400 tested, under 10 active | AID 743027, 2013;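 active = mean percent activation of the reporter above a cutoff set as the average over tested compounds plus their standard deviation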
Target sequence (P55055 whole entry, looked up, the tested form may be a part): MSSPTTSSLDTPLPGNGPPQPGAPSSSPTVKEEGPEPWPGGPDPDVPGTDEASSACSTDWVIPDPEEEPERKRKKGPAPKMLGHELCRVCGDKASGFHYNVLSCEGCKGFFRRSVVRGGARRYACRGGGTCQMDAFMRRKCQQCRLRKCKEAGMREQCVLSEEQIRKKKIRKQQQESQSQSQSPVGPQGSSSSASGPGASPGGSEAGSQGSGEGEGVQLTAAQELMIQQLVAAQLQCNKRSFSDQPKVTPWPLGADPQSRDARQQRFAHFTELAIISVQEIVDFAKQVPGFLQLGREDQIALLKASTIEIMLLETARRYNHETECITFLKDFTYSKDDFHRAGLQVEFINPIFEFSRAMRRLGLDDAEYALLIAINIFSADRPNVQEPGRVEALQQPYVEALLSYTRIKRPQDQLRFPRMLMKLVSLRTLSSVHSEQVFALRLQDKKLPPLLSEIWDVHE
hcDAF12 conf = H. contortus DAF-12 receptor agonists, confirmation, cell-based, luminescence, HEK293, lit1-tk-luc, triplicate. activation, % at 6.8 µM. 61% of 3,400 active. shares compounds with hcDAF12 agonist. AID 743032, 2013. HEK293 hcDAF-12 lit1-tk-luc reporter; % of Δ7-dafachronic acid response;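 active = mean activation across triplicate tests above the threshold derived from the earlier primary screen, cut at about 5.5% in these data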
Of the large screens only hits and unclear results are named; the others gave an inactive call (follow-up assays come after a bar, where shown).

CCOC(=O)CN1C(=O)S/C(=C/c2ccc(C)o2)C1=O	none
Cn1c(O)c(N=NC(=O)Cn2ccc(C(F)(F)F)n2)c2ccccc21	hcDAF12 agonist 9.1 | LXRb hcDAF ctr inactive | hcDAF12 conf inactive
Cc1ccc2c(c1)-c1c(cnn1CC(=O)NCCc1ccccc1F)CO2	none (no result: DAX1 inh-1)
Cc1ccccc1NC(=O)/C(C#N)=C/c1ccc[nH]1	hcDAF12 agonist 11 | LXRb hcDAF ctr inactive | hcDAF12 conf 8.5
O=C(CSc1ncc(-c2ccccc2)n1C1CCCC1)N1CCc2ccccc21	hcDAF12 agonist 7.4 | LXRb hcDAF ctr inactive | hcDAF12 conf inactive
COC(=O)[C@]12C[C@H](CC(=O)NCCC(C)C)C(=O)N(Cc3ccccc3)C1=C[C@H](C(C)C)O[C@@H]2C1CC1	none (no result: DAX1 inh-1)
Cc1ccc(NC(=S)N2CCCC(CO)C2)c(C)c1 (stereo not drawn)	hcDAF12 agonist 6.9, hgDAF12 agonist 11 | LXRb hcDAF ctr inactive | hcDAF12 conf inactive
CCC(=O)Nc1ccc(Cl)cc1C(=O)c1ccc[nH]1	none (no result: DAX1 inh-1, DAX1 inh-2)
Cc1nnc(SCc2nc3ccccc3s2)n1-c1ccccc1	ssDAF12 agonist 1.2, hcDAF12 agonist 7.6 | LXRb hcDAF ctr inactive | hcDAF12 conf 9.5
N#Cc1ccsc1NC(=O)CSc1nnnn1-c1ccc(O)cc1	hcDAF12 agonist 7.4 | LXRb hcDAF ctr inactive | hcDAF12 conf inactive
CCOc1c2ccc(C(=O)NCCc3ccc(C)cc3)cc2nn1CC	none
O=C(NCC1CCCO1)c1cc2cc(F)ccc2[nH]1 (stereo not drawn)	hcDAF12 agonist 7.1 | LXRb hcDAF ctr inactive | hcDAF12 conf inactive
COc1ccc2c(/C=N/Nc3ccc(C(=O)O)cc3)c[nH]c2c1	ssDAF12 agonist 0.9, hcDAF12 agonist 10 | LXRb hcDAF ctr inactive | hcDAF12 conf 10
Cc1cccc(-c2cccc3c4c([nH]c23)[C@@H]2C[C@H](N(C)C(=O)Nc3ccccc3)[C@H]([C@H](C)O)CN2CC4)c1	none (no result: DAX1 inh-1)
Cc1cc(C)c2c(N)c(C(=O)Nc3ccc([N+](=O)[O-])cc3)sc2n1	none
Cc1ccc(NC(=O)NCc2nc3ccccc3n2C)cc1	none
CC(C)CC1c2[nH]c3ccccc3c2CCN1C(=O)c1cnccn1 (stereo not drawn)	ssDAF12 agonist 0.9, hcDAF12 agonist 9.6 (no result: DAX1 inh-1) | LXRb hcDAF ctr inactive | hcDAF12 conf 12.3
CCOC(=O)c1cn[nH]c1NC(=S)Nc1ccc(OC)cc1	hcDAF12 agonist 8.0 | LXRb hcDAF ctr inactive | hcDAF12 conf 9.3
COc1ccc(NC(C)C(=O)Nc2cc(C(F)(F)F)ccc2N2CCOCC2)c(OC)c1 (stereo not drawn)	hcDAF12 agonist 14 | LXRb hcDAF ctr inactive | hcDAF12 conf inactive
NC(=O)c1c(N)[nH]c(C(=O)c2ccccc2)c1-c1ccccc1C(F)(F)F	none (no result: DAX1 inh-1, DAX1 inh-2)
CCOc1ccc(Br)cc1CNCCN1CCOCC1	hcDAF12 agonist 13 | LXRb hcDAF ctr inactive | hcDAF12 conf inactive
Clc1ccc2nc(CSc3nnc(-c4c[nH]c5ccccc45)o3)cn2c1	none
COCCNC(=O)C1CC(c2ccc([N+](=O)[O-])cc2)=NO1 (stereo not drawn)	none
CC(=O)OCCCN1CCC2(CCCCC2)C1=O	none (no result: DAX1 inh-1)
Cc1ccc(NC(=O)O/N=C/c2ccc(F)cc2)cc1	none
Cc1[nH]n(C(N)=S)c(=O)c1N=Nc1ccc2ccccc2c1	ssDAF12 agonist 1.3, hcDAF12 agonist 15, hgDAF12 agonist 13 | LXRb hcDAF ctr inactive | hcDAF12 conf 9.0
C[C@H]1Cn2nncc2Cn2c3ccccc3c(=O)n21	none (no result: DAX1 inh-1)
CCOC(=O)c1ccc2c(c1)nc(-c1ccccn1)n2CC	ssDAF12 agonist 0.9, hcDAF12 agonist 7.6 | LXRb hcDAF ctr inactive | hcDAF12 conf 8.7
COc1ccc(CN2CCC(CNC(=O)Nc3ccc(C)c(F)c3)CC2)cc1	none (no result: DAX1 inh-1)
O=C(/C=C/c1ccco1)Nc1cccc2cccnc12	hcDAF12 agonist 6.8 | LXRb hcDAF ctr inactive | hcDAF12 conf 7.0
COc1cc(N)c(Cl)cc1NC(=O)c1ccccc1	none
COc1ccc(C(=O)CN2Cc3ccccc3C2=N)cc1	ssDAF12 agonist 2.1, hcDAF12 agonist 18, hgDAF12 agonist 13 | LXRb hcDAF ctr inactive | hcDAF12 conf 9.5
O=C(O)c1cc(-c2c[nH]c3ccccc23)nc2cc3ccccc3cc12	ssDAF12 agonist 1.6, hcDAF12 agonist 8.7 (no result: DAX1 inh-1) | LXRb hcDAF ctr inactive | hcDAF12 conf 9.0
C[C@H](CO)N1C[C@H](C)[C@@H](CN(C)C(=O)Nc2cccc(Oc3ccccn3)c2)OCc2cn(nn2)CCCC1=O	none (no result: DAX1 inh-1)
CSc1ccccc1NC(=O)c1cc(CC(C)C)on1	hcDAF12 agonist 7.5, hgDAF12 agonist 11 | LXRb hcDAF ctr inactive | hcDAF12 conf inactive
Cc1ccc(C(=O)Nc2cccc3cccnc23)cc1Br	hcDAF12 agonist 6.9 (no result: DAX1 inh-1) | LXRb hcDAF ctr inactive | hcDAF12 conf 7.8
O=S(=O)(NCc1ccc(Cl)c(Cl)c1)c1cc(Cl)ccc1N1CC[C@@H](O)C1	none (no result: DAX1 inh-1)
COc1ccc(OCc2cc(C(=O)N3CCCN(C(C)=O)CC3)no2)c(Cl)c1	none
Cc1ccc(/C=C/C(=O)Nc2ncc(C)s2)o1	hcDAF12 agonist 7.2 | LXRb hcDAF ctr inactive | hcDAF12 conf inactive
CC(CCc1ccccc1)NC(=O)[C@@H]1Cc2ccccc2CN1 (stereo partly drawn)	none
CCOC(=O)Nc1ccc2c3c(cccc13)-c1ccccc1-2	DAX1 inh-2 4.2, hcDAF12 agonist 8.2 | LXRb hcDAF ctr inactive | hcDAF12 conf 7.7
O=C(NC1CCCC1)c1ccc(COc2ccccc2)o1	none (no result: DAX1 inh-1)
N#Cc1ccc(Cn2ccc3ccc(-c4ccc5ccn(C(=O)c6ccccc6)c5c4)cc32)cc1	none (no result: DAX1 inh-1)
COC1=C[C@H](C(=O)NCc2ccc(OC)cc2)C(C)C(c2ccccc2)CC1=O (stereo partly drawn)	none (no result: DAX1 inh-1)
O=C(O)c1ccc(-c2ccccc2Cl)o1	none
